Results taken from PubChem BioAssay (EPA / NIEHS).
Calls of active or inactive are those of the source. The calls were made as follows: active = hit-call score of the fitted dose curve at least 0.9, where 1 is the maximum; inactive = score below 0.9.

Tests used:
[1] = ATG_E_Box_CIS: Attagene CIS-FACTORIAL HepG2 Assay for human Enhancer Box (E-box) (AID 2282936); details: HepG2 E-box cis-reporter transcription, actives raise or lower the signal
Summary of the method: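 First, HepG2 cells receive multiple cis-regulated reporter constructs by transient transfection. Next, chemicals are applied for 24 h. Finally, reporter mRNA is quantified via RT-PCR and capillary electrophoresis, with DMSO as baseline.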

[2] = ATG_M_61_CIS: Attagene CIS-FACTORIAL HepG2 Assay for M61 Transcription Factor (Internal Marker) (AID 2282937); details: HepG2 Attagene CIS-FACTORIAL M61 internal marker reporter; actives raise or lower the signal
Summary of the method: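 HepG2 cells transiently transfected with multiplexed cis-promoter reporter units reporting endogenous transcription factor activity, measured 24 h after dosing. Reporter mRNA quantified by RT-PCR and capillary electrophoresis; bidirectional fit against DMSO baseline.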

[3] = ATG_EGR_CIS: Attagene CIS-FACTORIAL HepG2 Assay for human Early Growth Response 1 (EGR1) (AID 2282938); details: HepG2 Attagene CIS-FACTORIAL EGR reporter mRNA; actives raise or lower the signal
Summary of the method: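 HepG2 cells transiently transfected with cis-element-driven multiplexed reporter units, dosed for 24 h. EGR1-element reporter mRNA quantified by RT-PCR, 6-FAM labelling, HpaI digestion and capillary electrophoresis; bidirectional fit versus DMSO.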

[4] = ATG_M_19_CIS: Attagene CIS-FACTORIAL HepG2 Assay for M19 Transcription Factor (Internal Marker) (AID 2282939); details: HepG2 Attagene CIS-FACTORIAL M19 internal marker reporter; actives raise or lower the signal
Summary of the method: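 Chemical-treated HepG2 (24 h) with MRTU constructs; reporter transcripts detected by fluorescent RT-PCR fragment analysis on capillary electrophoresis. Internal background marker, DMSO as baseline.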

[5] = ATG_Ets_CIS: Attagene CIS-FACTORIAL HepG2 Assay for human Erythroblast Transformation Specific (ETS) (AID 2282941); details: HepG2 ETS cis-reporter transcription, actives raise or lower the signal
Summary of the method: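 Steps: transfect HepG2 with multiple reporter units; treat compound 24 h; isolate RNA, DNase-treat, reverse-transcribe; PCR-amplify, label with 6-FAM, digest with HpaI; separate by capillary electrophoresis. Activity fitted both directions versus DMSO.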

[6] = biological target: Hepatocyte nuclear factor 3-beta (Homo sapiens) (UniProt Q9Y261); assay: ATG_FoxA2_CIS: Attagene CIS-FACTORIAL HepG2 Assay for human Forkhead box A2 (FOXA2) (AID 2282942); details: HepG2 cis-reporter transcription factor activity, 24 h; actives raise or lower the signal
Summary of the method: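 HepG2 transiently transfected with a multiplexed cis-promoter reporter library read endogenous FOXA2 activity. After 24 h compound exposure, reporter mRNA was quantified by RT-PCR, HpaI digestion and capillary electrophoresis. Bidirectional fit against DMSO.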

[7] = ATG_FoxO_CIS: Attagene CIS-FACTORIAL HepG2 Assay for human Forkhead box O (FoxO) (AID 2282943); details: HepG2 Attagene cis-reporter, FoxO element, mRNA; actives raise or lower the signal
Summary of the method: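 Transfected HepG2 reporter cells exposed to test chemical for 24 h; reporter RNA measured by reverse transcription, PCR and fluorescent capillary electrophoresis; curves fitted for increases and decreases against DMSO.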

[8] = ATG_GATA_CIS: Attagene CIS-FACTORIAL HepG2 Assay for human GATA Binding Protein (AID 2282944); details: HepG2 GATA cis-element reporter, Attagene multiplex mRNA; actives raise or lower the signal
Summary of the method: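 Transfected cis-reporter HepG2 cells were treated with chemicals for 24 hours. Total RNA was then converted to cDNA, amplified with reporter-specific primers and analysed by fluorescent capillary electrophoresis, using DMSO-treated wells as baseline.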

[9] = ATG_GLI_CIS: Attagene CIS-FACTORIAL HepG2 Assay for human Zinc Finger Protein GLI1 (AID 2282945); details: HepG2, Attagene cis-factorial reporter mRNA, GLI element; actives raise or lower the signal
Summary of the method: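 Transiently transfected HepG2 cells report endogenous transcription factor activity via cis-element-driven reporter units. After 24 h compound exposure, reporter mRNA was measured by RT-PCR with capillary electrophoresis; bidirectional fitting against DMSO baseline.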

Measured: outcome

Sequence of Hepatocyte nuclear factor 3-beta (Homo sapiens) (Q9Y261 whole entry, looked up): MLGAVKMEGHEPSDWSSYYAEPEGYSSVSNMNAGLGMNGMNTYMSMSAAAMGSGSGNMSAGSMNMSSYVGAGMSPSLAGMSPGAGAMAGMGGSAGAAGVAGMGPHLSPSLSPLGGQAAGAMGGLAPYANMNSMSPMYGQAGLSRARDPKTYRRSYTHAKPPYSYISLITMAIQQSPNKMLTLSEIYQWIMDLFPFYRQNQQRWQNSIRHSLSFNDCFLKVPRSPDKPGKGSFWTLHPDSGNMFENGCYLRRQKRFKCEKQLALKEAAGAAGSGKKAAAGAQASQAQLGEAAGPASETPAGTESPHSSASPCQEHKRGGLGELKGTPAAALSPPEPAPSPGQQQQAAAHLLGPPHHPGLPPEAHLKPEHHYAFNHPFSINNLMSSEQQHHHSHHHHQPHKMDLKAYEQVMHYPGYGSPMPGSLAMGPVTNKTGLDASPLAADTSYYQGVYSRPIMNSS

CC(C)[C@H]1CC[C@@H](C)CC1=O
inactive: all assays above

CC(O)C(C)O (configuration not stated)
inactive: all assays above

C=CCOC(=O)CCC1CCCCC1
inactive: all assays above

CCCc1ccccc1O
inactive: all assays above

CC1(C)[C@@H]2CC[C@@]1(C)[C@H](O)C2
inactive: all assays above

O=c1[nH]nnc2ccccc12
not listed: [8]
inactive: all other assays above

C=O
inactive: all assays above

CCCCC(CC)COC(=O)/C=C\C(=O)OCC(CC)CCCC (configuration not stated)
not listed: [8]
inactive: all other assays above

c1ccc2[nH]ccc2c1
not listed: [8]
inactive: all other assays above

CCCCC(CC)COCCC#N (configuration not stated)
inactive: all assays above

CC(=O)C(C)=O
not listed: [8]
inactive: all other assays above

C=COCCOCCOCCOC=C
inactive: all assays above

CCCCNC(=O)NS(=O)(=O)c1ccc(C)cc1
inactive: all assays above

CCCC(=O)OCCC(C)CCC=C(C)C (configuration not stated)
inactive: all assays above

CC(=O)C(=O)O
inactive: all assays above

CN(C)CCOCCN(C)C
inactive: all assays above

C/C=C(\C)C(=O)OCc1ccccc1
inactive: all assays above

CCC(=O)OCc1ccccc1
not listed: [8]
inactive: all other assays above

CC(C)=CCC/C(C)=C/COC=O
inactive: all assays above

CC(C#N)(CCC(=O)O)N=NC(C)(C#N)CCC(=O)O (configuration not stated)
inactive: all assays above

CC(C)=CCC[C@](C)(O)[C@@H]1CC=C(C)CC1
inactive: all assays above

CC1CCC2CC1C2(C)C (configuration not stated)
not listed: [8]
inactive: all other assays above

COC(=O)OC
inactive: all assays above

C[C@H]1C[C@@H]2[C@H]([C@@H](O)C[C@@]3(C)[C@H]2CC[C@]3(O)C(=O)CO)[C@@]2(C)C=CC(=O)C=C12
inactive: all assays above

Clc1ccc(Cl)c(Cl)c1Cl
not listed: [8]
inactive: all other assays above

C=C(C)C1CCC(C)CC1O (configuration not stated)
not listed: [7]
inactive: all other assays above

CCCCC[Si](OCC)(OCC)OCC
not listed: [6]
inactive: all other assays above

Nc1cc([N+](=O)[O-])ccc1O
not listed: [7]
inactive: all other assays above
